This is part of a sample that, as a whole, favours compounds with a hit. Of some 79,000 tested, about 15% had one in any assay. No stated cut-off is given here; in the data, active means growth inhibition above about 70%; inactive means the rest.
Key:
[1] = NCI Yeast Anticancer Drug Screen. Data for the rad50 strain (AID 155);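 further: 0% = growth of vehicle-only cultures of the same strain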; conditions: S. cerevisiae rad50 strain growth inhibition; at 50.0 µM; hits give high values
How it was run: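 A DNA repair-deficient yeast mutant serves as the test organism; compound-induced growth inhibition is calculated against vehicle-treated cells.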

[2] = NCI Yeast Anticancer Drug Screen. Data for the mec2-1 strain (AID 157); conditions: S. cerevisiae mec2-1 strain, at 50.0 µM, hits give high values
How it was run: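 Growth inhibition is read against vehicle-treated controls after compound exposure of the mec2-1 yeast strain, which is defective in DNA damage repair or cell cycle control.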

[3] = NCI Yeast Anticancer Drug Screen. Data for the sgs1 mgt1 strain (AID 161);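 further: 0% = growth of cultures given vehicle only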; conditions: S. cerevisiae sgs1 mgt1 strain, at 50.0 µM, hits give high values
How it was run: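 Yeast cells carrying a defined DNA-repair defect were exposed to test compounds. Growth inhibition was measured relative to vehicle-treated controls.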

[4] = NCI Yeast Anticancer Drug Screen. Data for the cln2 rad14 strain (AID 165);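 further: 0% = growth equal to vehicle treated cultures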; conditions: S. cerevisiae cln2 rad14 strain, at 50.0 µM, hits give high values
How it was run: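 Growth inhibition, relative to vehicle-treated controls, is the read-out. The test organism is a yeast strain with defined genetic alterations, cln2 rad14.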

[5] = NCI Yeast Anticancer Drug Screen. Data for the bub3 strain (AID 167); conditions: S. cerevisiae bub3 mutant strain, at 50.0 µM, hits give high values
How it was run: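 Inhibition values come from growth of compound-treated mutant yeast normalised to vehicle-treated controls.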

[6] = NCI Yeast Anticancer Drug Screen. Data for the mlh1 rad18 strain (AID 175); conditions: S. cerevisiae mlh1 rad18 strain growth inhibition; at 50.0 µM; hits give high values
How it was run: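 Cells of a genetically altered yeast strain, deficient in DNA damage repair, were treated with compound. Their growth was then compared with that of vehicle-treated cultures to give inhibition.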

Measured: growth inhibition

CC(=O)N1CN=C2Sc3ccccc3N2C1
inactive: [1] 4.05% | [2] 0.2% | [3] 8.45% | [4] -16% | [5] 13.2% | [6] 18.5%

O=c1[nH]c2cc([N+](=O)[O-])ccc2nc1/C(=N/Nc1ccccc1)C(O)c1ccco1 (stereo not given)
inactive: [1] 7.9% | [2] -17.4% | [3] 9.2% | [4] 16.2% | [5] 6.65% | [6] 25.3%

COc1ccc(OC)c(C(N)=O)c1
inactive: [1] -0.1% | [2] 13.8% | [3] -1.25% | [4] 0.95% | [5] 0.85% | [6] -2.5%

Nc1ccc(S(=O)(=O)O)cc1
inactive: [1] -20.6% | [2] 3.85% | [3] 2.35% | [4] -29.3% | [5] -6.75% | [6] -2.55%

O=S(=O)(O)CO
inactive: [1] 16.9% | [2] 4.6% | [3] 26% | [4] 7.35% | [5] -7.7% | [6] 20.4%

C[C@H](CCC(=O)NCC(=O)O)[C@H]1CC[C@H]2[C@@H]3[C@H](O)C[C@@H]4C[C@H](O)CC[C@]4(C)[C@H]3CC[C@]12C
inactive: [1] 14.2% | [2] -13.4% | [3] 0.15% | [4] 4.05% | [5] -0.3% | [6] 6.5%

O=C1CC(c2ccccc2)C(c2ccccc2)C1C(=O)OC1CCCCC1 (stereo not given)
inactive: [1] 0.5% | [2] 2.85% | [3] 0.65% | [4] -62.5% | [5] 0.55% | [6] -15.4%

CCCCCCCCCCCCCC(=O)CCCC
inactive: [1] -9.7% | [2] -8.4% | [3] 2.2% | [4] -22.5% | [5] -2.45% | [6] -18%

OC1CCCCC1[n+]1ccccc1 (stereo not given)
inactive: [1] -7.8% | [2] -0.6% | [3] -7.45% | [4] -24.1% | [5] -7.35% | [6] -0.55%

O=C(c1ccccc1)c1ccc2c(c1)-c1ccccc1-2
inactive: [1] 7.3% | [2] -7% | [3] 15.1% | [4] -21.1% | [5] 12.8% | [6] 12.8%

CCOC(=O)C(C)Oc1ccc(Cn2ccnn2)cc1 (stereo not given)
inactive: [1] -20.1% | [2] -1.25% | [3] 15.9% | [4] -4.05% | [5] 3.1% | [6] 6.25%

CCCCC(CC)OC(=O)Cc1ccccc1 (stereo not given)
inactive: [1] 10.9% | [2] -4.25% | [3] 13.1% | [4] -6.5% | [5] -4.45% | [6] 16.5%

O=C(O)/C=C(/C(=O)O)c1cccn1Cc1ccccc1
inactive: [1] 6.7% | [2] 14.2% | [3] 19.6% | [4] 17.4% | [5] 13.4% | [6] 16.4%

COc1cc2c(cc1OC)C(CS(C)=O)Cc1cc(OC)c(OC)cc1N(C)CCC2 (stereo not given)
inactive: [1] 10.5% | [2] 19.4% | [3] 14.2% | [4] 10.6% | [5] -1.55% | [6] 29.9%

CC(=O)n1c(N)nc2ccccc21
inactive: [1] 21.3% | [2] -2.85% | [3] 6.95% | [4] 3.4% | [5] 1.45% | [6] 28.8%

O=C1CC(=O)N(c2ccccc2)N1
inactive: [1] 35.2% | [2] 7.45% | [3] 45% | [4] 19.9% | [5] 35.1% | [6] 16.9%

CCOC(=O)C(NC(=O)Cc1ccccc1)C(=O)OCC
inactive: [1] 10.8% | [2] 10.3% | [3] -0.75% | [4] 10.8% | [5] 14.9% | [6] -17.9%

CCC=Nc1ccccc1CO
inactive: [1] 12.2% | [2] 8.5% | [3] -1.05% | [4] 30.3% | [5] -4% | [6] 5.4%

CN(CCNC(=O)NCCCCCCNC(=O)NCCN(C)c1ccccc1)c1ccccc1
inactive: [1] -6% | [2] -44% | [3] -6.7% | [4] -33.2% | [5] 3.45% | [6] -5.05%

O=[N+]([O-])c1ccc(Oc2ccccc2-c2ccccc2)c([N+](=O)[O-])c1
inactive: [1] -2% | [2] -3.7% | [3] 11.6% | [4] -73.7% | [5] 8.2% | [6] 14.4%
